# Measurements published in publication PMC4336329 (PLoS ONE, 2015).
# Among all 310,000 compounds or so, about 14,000 (4.5%) showed an effect of 50% or more. The effect is printed as a negative number. Many of the other results were omitted from the sample, so strong results are more common in it than they were.
# Target: human ether-à-go-go-related gene (hERG) potassium channel (human, UniProt Q12809)
# Test: primary screen, population patch clamp on CHO cells stably expressing hERG; higher = less effect of the substance
# 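Note: peak tail current of the secondary pulse compared with the same well before compound.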
# Chain of human ether-à-go-go-related gene (hERG) potassium channel (Q12809 whole entry, looked up): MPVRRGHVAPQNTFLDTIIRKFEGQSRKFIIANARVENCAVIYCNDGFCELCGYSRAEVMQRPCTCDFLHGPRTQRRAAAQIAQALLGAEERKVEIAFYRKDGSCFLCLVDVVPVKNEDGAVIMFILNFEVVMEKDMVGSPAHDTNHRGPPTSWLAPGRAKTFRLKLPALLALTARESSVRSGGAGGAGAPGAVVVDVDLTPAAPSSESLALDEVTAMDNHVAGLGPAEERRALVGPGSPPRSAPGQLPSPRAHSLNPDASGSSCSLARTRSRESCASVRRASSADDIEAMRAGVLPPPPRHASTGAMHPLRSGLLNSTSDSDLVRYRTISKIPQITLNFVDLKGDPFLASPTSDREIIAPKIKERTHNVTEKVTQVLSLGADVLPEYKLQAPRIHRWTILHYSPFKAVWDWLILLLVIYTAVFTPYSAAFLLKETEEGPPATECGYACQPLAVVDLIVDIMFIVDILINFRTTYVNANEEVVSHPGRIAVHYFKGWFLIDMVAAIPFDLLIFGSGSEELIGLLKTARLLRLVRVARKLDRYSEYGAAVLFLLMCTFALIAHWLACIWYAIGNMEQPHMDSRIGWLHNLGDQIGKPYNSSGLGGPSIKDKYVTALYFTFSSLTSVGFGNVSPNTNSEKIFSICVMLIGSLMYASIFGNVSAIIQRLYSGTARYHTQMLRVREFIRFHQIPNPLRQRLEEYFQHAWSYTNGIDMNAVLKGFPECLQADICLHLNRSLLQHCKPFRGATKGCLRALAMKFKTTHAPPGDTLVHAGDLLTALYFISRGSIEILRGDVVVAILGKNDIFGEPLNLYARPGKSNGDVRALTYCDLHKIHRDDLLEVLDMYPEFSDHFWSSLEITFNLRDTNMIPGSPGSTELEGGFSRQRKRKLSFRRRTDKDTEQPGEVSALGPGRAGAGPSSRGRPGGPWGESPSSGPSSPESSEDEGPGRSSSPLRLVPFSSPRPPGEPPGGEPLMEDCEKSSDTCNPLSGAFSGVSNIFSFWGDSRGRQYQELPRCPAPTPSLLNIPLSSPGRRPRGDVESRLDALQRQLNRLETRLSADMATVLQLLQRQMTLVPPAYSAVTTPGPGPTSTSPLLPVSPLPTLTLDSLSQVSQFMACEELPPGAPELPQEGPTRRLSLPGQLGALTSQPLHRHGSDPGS
row,Structure (SMILES),"hERG current change (%, negative = inhibition) at 10uM"
1,CCOc1ccccc1NC(=O)c1ccccc1-c1nc(-c2ccccc2OC)no1,-35.6%
2,COc1ccc(NC(=O)CSCC(=O)N(C)CC(=O)Nc2c(C)cccc2C)cc1,-0.574%
3,[O-]/C(=C(\C(=S)Nc1ccc(SC(F)F)cc1)[n+]1ccccc1)c1cc(Cl)ccc1Cl,1.83%
4,CC(=O)c1c(C)[nH]c(C(=O)COC(=O)CNS(=O)(=O)c2ccccc2)c1C,-2.66%
5,COc1cccc(CC(=O)N2CCC(n3nccc3NC(=O)C3CC3)CC2)c1,32%
6,Cc1cc(F)ccc1NCc1cc2c(cc1[N+](=O)[O-])OCO2.O=C(O)C(=O)O,7.77%
7,Cc1cc2cc(CNC(=O)Cc3ccc([N+](=O)[O-])cc3)ccc2[nH]1,-50.7%
8,O=S(=O)(Nc1cc(F)ccc1F)c1cccc2nonc12,-83.6%
9,O=C(CSc1ccc(-c2ccco2)nn1)Nc1ccc(F)cc1F,-65.8%
10,CCOC(=O)Cc1csc(NC(=O)NC2(C(F)(F)F)Oc3ccc(Cl)cc3O2)n1 (centres unmarked),15.8%
11,O=C(CC1SC(N2CCCC2)=NC1=O)Nc1ccc(C(=O)N2CCCC(C(F)(F)F)C2)cc1 (centres unmarked),18.8%
12,CCOC(=O)N1CCC(NC(=O)CSCc2nc(-c3cccc(OC)c3)oc2C)CC1,-17.6%
13,CC1CCCCC1NC1CCN(C)CC1 (centres unmarked),23.9%
14,C/C(CC(=O)NCc1ccco1)=N\NC(=O)COc1ccc(Cl)cc1Cl,-65.6%
15,Cc1ccc(C(=O)Nc2ccc(N3CCN(S(C)(=O)=O)CC3)cc2)cc1,4.23%
16,O=C(Cn1cnc2ccccc21)Nc1ccc(F)c(F)c1,8.41%
17,O=C(Nc1ccccn1)N1CCOCC1,15.1%
18,O=C(c1ccc(Cl)cc1)c1cnc(Nc2ccccc2Cl)s1,-1.11%
19,COCCNC(=S)N1CCC(C(=O)c2ccc3c(c2)OCCO3)CC1,32.7%
20,CCCn1c(CN2CCCCC2CC)nc2c1c(=O)n(C)c(=O)n2C (centres unmarked),-5.14%
21,COC(=O)CCn1nnc(-c2ccc(C)cc2)n1,12.3%
22,O=C(CSc1ccc(Cl)cc1)N1CCCC1,16.6%
23,Cc1ccc(N2CC(C(=O)Nc3nccs3)CC2=O)cc1 (centres unmarked),-5.15%
24,CCC[N+](CC#Cc1ccccc1)(CCC)CC(=O)OCC,-1.25%
25,CCC(C)NC(=O)C1CCN(c2nc(OC)nc(OC)n2)CC1 (centres unmarked),-4.66%
26,O=C(NCCN1CCc2ccccc2C1)Nc1ccc(F)cc1,-37.5%
27,CN(C)CCn1c(=O)n(Cc2ccccc2)c(=O)c2c3c(sc21)CCCCC3,-3.31%

row,Structure (SMILES),"hERG current change (%, negative = inhibition) at 10uM"
1,Cc1ccc(NC(=O)N2CCN(C(=O)C3CCCO3)CC2)cc1 (centres unmarked),9.64%
2,COc1ccc(N2C(=NC(=O)c3ccccc3)SC3CS(=O)(=O)CC32)cc1 (centres unmarked),5.27%
3,Cc1cc(C)n(CCc2nc(-c3cccs3)cs2)n1,3.48%
4,Cc1ccc(N2CCN(S(=O)(=O)c3nnc(NC(=O)c4ccco4)s3)CC2)cc1,15.6%
5,COC(=O)CSc1nnc2n(-c3ccc(OC)cc3)c(=O)c3c4c(sc3n12)CCCCC4,-10.6%
6,C=CCc1ccc(OCC(O)COc2ccc(CC=C)cc2OC)c(OC)c1,-24.5%
7,O=C(O)c1ccc(-c2nnn(Cc3ccccc3F)n2)cc1,58.7%
8,CCN(CC)C(=S)Nc1ccc2nc3n(c(=O)c2c1)CCCCC3,-21.8%
9,O.O=C(O)c1cc(=O)c2c(Cl)cc(Cl)cc2[nH]1,-51.9%
10,O=C(CN1CCN(c2ccc(F)cc2)CC1)Nc1ccccc1,6.74%
11,C=CCOCCN(CC)CC,-21.3%
12,CCc1cccc2c(C(=O)COC(=O)c3nccnc3N)c[nH]c12,-5.69%
13,O=C(/C=C/c1ccc(OC2CSC2)cc1)c1ccccc1,10.1%
14,CCN(c1ccccc1)S(=O)(=O)c1ccc(C(=O)N(CCCN(C)C)c2nc3cc4c(cc3s2)OCO4)cc1.Cl,-57.4%
15,COc1ccc(C(=O)Nc2ccc(SC(F)F)cc2)cc1,-2.14%
16,Cc1ccc(S(=O)(=O)N2CCCCC2)cc1NC(=O)c1ccc2c(=O)n3c(nc2c1)CCCCC3,-64.1%
17,CCOC(=O)C1C(c2ccc(O)cc2)NC(=O)NC1(O)C(F)(F)F (centres unmarked),2.48%
18,CN(C)S(=O)(=O)c1cc(C(=O)Nc2ccccc2C(=O)NC2CC2)ccc1Cl,-62.2%
19,CCc1ccc(S(=O)(=O)NCCc2cn3ccccc3n2)s1,-29.5%
20,CC(C)(CNC(=O)c1ccc(-c2ccccc2Cl)o1)N1CCOCC1,-39.9%
21,COc1cc2c(cc1OC)C1(CCCC1)CNC2c1ccc([N+](=O)[O-])cc1.Cl (centres unmarked),-50%
22,COc1ccccc1NS(=O)(=O)c1cc(C(=O)NCC(c2ccco2)N2CCCCC2)ccc1C (centres unmarked),-48.6%
23,Cc1cc(Br)ccc1NC(=O)CN(C)C(=O)C1CCN(C(=O)c2ccc(F)cc2)CC1,-65.1%
24,C[C@@H]1C=C[C@](Cc2ccccc2)(C(=O)NCCc2c[nH]c3ccccc23)N1C(=O)c1ccccc1,-7.94%
25,O=S(=O)(NC1CCCCC1Sc1ncccn1)c1ccc(Cl)cc1 (centres unmarked),-50.9%
26,Cn1c(=O)c2c(ncn2CC(COCc2ccccc2)OCc2ccccc2)n(C)c1=O (centres unmarked),-12.1%
